This note sets out measurements from ChEMBL document CHEMBL1157539, “Thousands of chemical starting points for antimalarial lead identification” (Nature, 2010).

Common to all, as to type: functional
Assay [1] has as its system Plasmodium falciparum. The assay is described as follows: GSK_TCMDC: Inhibition of Plasmodium falciparum 3D7 in whole red blood cells, using parasite LDH activity as an index of growth. Test compounds present at 2uM.
The test system of assay [2] is Plasmodium falciparum. Put plainly: GSK_TCMDC: Inhibition of Plasmodium falciparum Dd2 in whole red blood cells, using parasite LDH activity as an index of growth. Test compounds present at 2uM.
The test system of the next assay is HepG2. Put plainly: GSK_TCMDC: Percent inhibition of human HepG2 cell line. Test compounds present at 10uM.

As a reminder, the Inhibition is the relative decrease from the control value, in per cent. Read a high Inhibition as a response far below the control.

For the molecule `COc1cc(C(=O)NC2CC(C)(C)N(C)C(C)(C)C2)ccc1-c1cc2cc(Cl)c(Cl)cc2[nH]1`, the Inhibition amounted to 89% in the assay on Plasmodium falciparum [1], 36% with Plasmodium falciparum [2] and 65% with HepG2.

As to `COc1cc(-n2c(CN3CCCC3)nc3cc(-c4ccc(Cl)cc4)sc3c2=O)ccc1OCCN1CCCC1.O=C(O)C(F)(F)F`, the Inhibition in the assay with Plasmodium falciparum [1] came out at 94%; in the assay on Plasmodium falciparum [2], 90%; in the assay with HepG2, 66%.

On to `Cc1[nH]c(C)c(-c2ccc(CCc3ccc(N)cc3)cc2)c(=O)c1Cl`, for which the figures for the Inhibition in the assay with Plasmodium falciparum [1], in the assay on Plasmodium falciparum [2] and in the assay on HepG2 were 97%, 97% and 2%, respectively.

Take `CNC(=O)COc1cc(C)c(C2CCN(CCCCNC(=O)c3ccc(-c4ccc(C(F)(F)F)cc4)cc3)CC2)cc1C`: the Inhibition in the assay with Plasmodium falciparum [1] turned out to be 100%; in the assay with Plasmodium falciparum [2], 72%; with HepG2, 38%.

As for `Cn1c2c(c3ccccc31)CN(CCC1(c3ccc(Cl)c(Cl)c3)CN(C(=O)Cc3ccccc3)CCO1)CC2` (configuration not stated), the Inhibition with Plasmodium falciparum [1] was 95%; with Plasmodium falciparum [2], 91%; in the assay on HepG2, 22%.

Consider `Cc1cc(Nc2cc(Cl)cc(Cl)c2)nc(N)n1`, for which the values for the Inhibition with Plasmodium falciparum [1], with Plasmodium falciparum [2] and with HepG2 were 94%, 28% and 0%, respectively.

For the molecule `CC(C)N1CCC(N(Cc2ccc(-c3ccc(C(F)(F)F)cc3)cc2)C(=O)CCCn2c(CCc3cccc(F)c3F)nc(=O)c3ccccc32)CC1.O=C(O)C(O)C(O)C(=O)O`, the Inhibition in the assay on Plasmodium falciparum [1] is listed as 89%; in the assay on Plasmodium falciparum [2], 60%; in the assay on HepG2, 45%.

`O=C(O[C@@H]1CN[C@H](C#Cc2cc3c(Nc4ccc5c(cnn5Cc5ccccc5)c4)ncnc3s2)C1)N1CCCC1`: the results for the Inhibition with Plasmodium falciparum [1], in the assay with Plasmodium falciparum [2] and in the assay on HepG2 were 99%, 87% and 8%, respectively.

Regarding `Cc1cc2nc(-c3ccc(/C=C/C(=O)NC4CCN(Cc5ccccc5)CC4)cc3)[nH]c2cc1C`, the Inhibition with Plasmodium falciparum [1] is 98%; in the assay on Plasmodium falciparum [2], 89%; with HepG2 it was 18%.

Turning to `CC[C@H](C)CNC(=O)c1cncc(-c2cccc(CNC3Cc4ccccc4C3)c2)c1.O=C(O)C(F)(F)F`, the Inhibition was 100% in the assay on Plasmodium falciparum [1], 76% in the assay on Plasmodium falciparum [2] and 5% in the assay with HepG2.

Regarding `FC(F)(F)c1ccc2nccc(NCc3ccccc3)c2c1`, the results for the Inhibition with Plasmodium falciparum [1], with Plasmodium falciparum [2] and in the assay with HepG2 were 93%, 56% and 18%, respectively.

`Cl.c1ccc2c(NCCCCCCCCNc3ccnc4ccccc34)ccnc2c1`: the Inhibition in the assay with Plasmodium falciparum [1] was found to be 100%; in the assay with Plasmodium falciparum [2], 35%; in the assay on HepG2, 57%.

Consider `COc1ccc(OC)c(C=NNc2nc3ccccc3[nH]2)c1`, for which the Inhibition is given as 99% in the assay with Plasmodium falciparum [1], 28% in the assay with Plasmodium falciparum [2] and 0% in the assay with HepG2.

`CCc1nc2c(cnn2CC)c(NC2CCOCC2)c1CNC(=O)c1ccoc1C`: the results for the Inhibition in the assay on Plasmodium falciparum [1], with Plasmodium falciparum [2] and in the assay on HepG2 were 97%, 87% and 6%, respectively.

Take `O=C(NCCN1CCCCC1)c1cc2cc(-c3ccccc3)ccc2n1S(=O)(=O)c1ccccc1`: the Inhibition is 90% in the assay with Plasmodium falciparum [1], 0% with Plasmodium falciparum [2] and 15% in the assay on HepG2.

On to `CCNC[C@H]1CCCN1CCOc1ccc(-n2cnc3cc(-c4ccc(Cl)cc4)sc3c2=O)cc1OC.O=C(O)C(F)(F)F`, for which the figures for the Inhibition in the assay on Plasmodium falciparum [1], in the assay on Plasmodium falciparum [2] and in the assay with HepG2 were 97%, 39% and 53%, respectively.

Take `CC(C)N(Cc1ccccc1)C(=O)CN1C(=O)COc2ccc(S(=O)(=O)N3CCCCCC3)cc21`: the Inhibition in the assay on Plasmodium falciparum [1] was determined as 99%; with Plasmodium falciparum [2] it was 99%; in the assay with HepG2 it was 0%.

Consider `CN1C(=O)C(=NN=C(S)N2CCOCC2)c2ccccc21`, for which the Inhibition in the assay with Plasmodium falciparum [1] is 95%; with Plasmodium falciparum [2], 54%; with HepG2, 57%.

As to `COc1ccc2nccc([C@@H](O)CN3CCC(NCc4ccc5c(c4)NC(=O)C(C)(C)O5)CC3)c2c1.O=C(O)C(=O)O`, the Inhibition was 100% with Plasmodium falciparum [1], 70% in the assay with Plasmodium falciparum [2] and 6% in the assay on HepG2.

In the case of `O=C(NC1CC1)c1ccc2cc(C(=O)N3Cc4ccccc4C(c4ccccc4)C3)ccc2c1` (configuration not stated), the Inhibition in the assay with Plasmodium falciparum [1] is given as 97%; in the assay on Plasmodium falciparum [2], 64%; with HepG2 it was 0%.

With `COc1cc2nc(C)nc(Nc3cccc(Br)c3)c2cc1OC.Cl`, the Inhibition is 100% in the assay on Plasmodium falciparum [1], 82% in the assay on Plasmodium falciparum [2] and 0% in the assay with HepG2.

Regarding `Cc1cc(N[C@@H](CC(C)C)C(=O)Nc2ccccc2)nc(NCCc2ccccc2)n1.O=C(O)C(F)(F)F`, the values for the Inhibition in the assay with Plasmodium falciparum [1], with Plasmodium falciparum [2] and with HepG2 were 100%, 87% and 0%, respectively.

Take `O=c1c(NCCCN(Cc2ccc(F)cc2)c2ccccn2)c(NCc2ccncc2)c1=O`: the Inhibition with Plasmodium falciparum [1] worked out at 100%; in the assay on Plasmodium falciparum [2] it was 95%; with HepG2, 30%.

As to `CN(C)c1ccc(/C=C2\S/C(=N\c3ccccc3)N(c3ccccc3)C2=O)cc1[N+](=O)[O-]`, the Inhibition with Plasmodium falciparum [1] was determined as 96%; in the assay with Plasmodium falciparum [2], 82%; in the assay with HepG2, 9%.

With `CN1CCN(CCc2ccc(N/C=C3\C(=O)Nc4ccc5ncccc5c43)cc2)CC1.Cl`, the Inhibition in the assay with Plasmodium falciparum [1] was 100%; with Plasmodium falciparum [2] it was 98%; with HepG2, 51%.

Regarding `CC(C)(C)SCC(O)Cn1c2ccc(Br)cc2c2cc(Br)ccc21` (configuration not stated), the Inhibition in the assay with Plasmodium falciparum [1] turned out to be 87%; in the assay on Plasmodium falciparum [2] it was 79%; with HepG2, 4%.

On to `CCOCCCNc1nc2cc(OC)c(OC)cc2c2nc(-c3ccccc3)nn12`, for which the Inhibition with Plasmodium falciparum [1] was determined as 96%; in the assay on Plasmodium falciparum [2], 98%; in the assay on HepG2, 10%.

Turning to `CC(C)CNC(=O)c1cncc(-c2ccc(CN(C)C3CCN(C)CC3)cc2)c1.O=C(O)C(F)(F)F`, the Inhibition is reported as 100% in the assay on Plasmodium falciparum [1], 84% in the assay with Plasmodium falciparum [2] and 15% with HepG2.

Consider `C=CCOC1OC(COC(c2ccccc2)(c2ccccc2)c2ccccc2)C(OC(C)=O)C(OC(C)=O)C1NC(C)=O` (configuration not stated), for which the Inhibition in the assay with Plasmodium falciparum [1] is reported as 93%; in the assay on Plasmodium falciparum [2], 66%; with HepG2 it was 0%.
